Assay results taken from PubChem BioAssay AID1159580 (chemical genetic matrix, 2015).
Values joined by “and” are separate entries in the source; they are usually repeats but may differ in a detail not shown here. Equal values may be shown once. Screen size: about 5,500 compounds; about 2,000 (36%) were called active. Not shown: some 18% with an inconclusive outcome. Cut-off read from the data, not from the text of the source: active = normalized growth mostly below about 0.91 (no sharp cut-off); inconclusive = no clear call, values can overlap the other calls; inactive = mostly above about 0.92. The list shows a part of the results.

Experiment: chemical genetic growth profiling, strain panel (AID 1159580);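 note: tested at 20 µM; growth read once vehicle control cultures reached saturation at 30 °C; 1 = growth at the plate median or of vehicle wells; lower values mean less growth of the strain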
Details: S. cerevisiae deletion strains, growth OD

Measured: normalized growth

CC[C@@]1(O)C[C@H](O)c2c(cc3c(c2O)C(=O)c2c(O)ccc(O)c2C3=O)[C@H]1C(=O)OC
active: locus YAL013W, strain DEP1, stronger effect = lower value 0.495 | locus YAL021C, strain ccr4, stronger effect = lower value 0.768 | locus YAL030W, strain snc1, stronger effect = lower value 0.908 | locus YBL061C, strain skt5, stronger effect = lower value 0.89 | locus YBR009C, strain hhf1, stronger effect = lower value 0.805 | locus YBR231C, strain swc5, stronger effect = lower value 0.751 | locus YCL011C, strain gbp2, stronger effect = lower value 0.874 | locus YCL016C, strain dcc1, stronger effect = lower value 0.607 | locus YCL029C, strain bik1, stronger effect = lower value 0.873 | locus YDL035C, strain GPR1, stronger effect = lower value 0.779 | locus YDL074C, strain BRE1, stronger effect = lower value 0.588 | locus YDL101C, strain DUN1, stronger effect = lower value 0.659 | locus YDL134C, strain PPH21, stronger effect = lower value 0.622 | locus YDL185W, strain tfp1, stronger effect = lower value 0.774 | locus YDL192W, strain arf1, stronger effect = lower value 0.735 | locus YDR069C, strain doa4, stronger effect = lower value 0.896 | locus YDR101C, strain arx1, stronger effect = lower value 0.848 | locus YDR137W, strain rgp1, stronger effect = lower value 0.707 | locus YDR150W, strain NUM1, stronger effect = lower value 0.879 | locus YDR162C, strain NBP2, stronger effect = lower value 0.414 | locus YDR195W, strain ref2 1.28 [resistant] | locus YDR318W, strain mcm21, stronger effect = lower value 0.861 | locus YDR388W, stronger effect = lower value 0.811 | locus YDR502C, strain sam2, stronger effect = lower value 0.7 | locus YEL061C, strain CIN8, stronger effect = lower value 0.7 | locus YER015W, strain faa2, stronger effect = lower value 0.894 | locus YER016W, strain bim1, stronger effect = lower value 0.909 | locus YER155C, strain BEM2, stronger effect = lower value 0.638 | locus YER167W, strain BCK2, stronger effect = lower value 0.713 | locus YFR010W, strain ubp6, stronger effect = lower value 0.894 | locus YGL086W, strain mad1, stronger effect = lower value 0.718 | locus YGL248W, strain PDE1, stronger effect = lower value 0.682 | locus YGL253W, strain hxk2, stronger effect = lower value 0.825 | locus YGR135W, strain pre9, stronger effect = lower value 0.818 | locus YHR027C, strain rpn1, stronger effect = lower value 0.713 | locus YHR079C, strain IRE1 (second series), stronger effect = lower value 0.856 | locus YHR094C, strain hxt1, stronger effect = lower value 0.88 | locus YHR129C, strain ARP1, stronger effect = lower value 0.638 | locus YHR200W, strain rpn10, stronger effect = lower value 0.771 | locus YIL066C, strain RNR3, stronger effect = lower value 0.421 | locus YIL073C, strain SPO22, stronger effect = lower value 0.593 | locus YIL125W, strain kgd1, stronger effect = lower value 0.861 | locus YIR030C, strain dcg1, stronger effect = lower value 0.908 | locus YJL092W, strain hpr5, stronger effect = lower value 0.734 | locus YJL095W, strain BCK1 (second series), stronger effect = lower value 0.912 | locus YJL115W, strain asf1, stronger effect = lower value 0.394 | locus YJL134W, strain LCB3, stronger effect = lower value 0.905 | locus YJL164C, strain tpk1, stronger effect = lower value 0.887 | locus YJL166W, strain qcr8, stronger effect = lower value 0.838 | locus YJL187C, strain SWE1 (second series), stronger effect = lower value 0.344 | locus YJR043C, strain POL32, stronger effect = lower value 0.696 | locus YKL009W, strain mrt4, stronger effect = lower value 1.54 [resistant] | locus YKL085W, strain MDH1 (second series), stronger effect = lower value 0.818 | locus YKL085W, strain MDH1, stronger effect = lower value 0.818 | locus YKL160W, strain elf1, stronger effect = lower value 0.9 | locus YKR001C, strain vps1, stronger effect = lower value 0.354 | locus YLR027C, strain aat2, stronger effect = lower value 0.869 | locus YLR039C, strain RIC1, stronger effect = lower value 0.395 | locus YLR058C, strain SHM2, stronger effect = lower value 0.643 | locus YLR221C, strain rsa3, stronger effect = lower value 0.901 | locus YLR258W, strain gsy2, stronger effect = lower value 0.9 | locus YLR262C, strain YPT6 (second series), stronger effect = lower value 0.795 | locus YLR268W, strain sec22, stronger effect = lower value 0.545 | locus YLR320W, strain mms22, stronger effect = lower value 0.216 | locus YLR418C, strain cdc73, stronger effect = lower value 0.56 | locus YML016C, strain PPZ1, stronger effect = lower value 0.815 | locus YML032C, strain rad52, stronger effect = lower value 0.175 | locus YML124C, strain tub3, stronger effect = lower value 0.808 | locus YMR058W, strain fet3, stronger effect = lower value 0.815 | locus YMR078C, strain ctf18, stronger effect = lower value 0.335 | locus YMR223W, strain ubp8, stronger effect = lower value 0.602 | locus YNL067W, strain RPL9B, stronger effect = lower value 0.691 | locus YNL209W, strain ssb2, stronger effect = lower value 0.895 | locus YNL233W, strain BNI4, stronger effect = lower value 0.511 | locus YNL248C, strain rpa49, stronger effect = lower value 0.706 | locus YNL250W, strain rad50, stronger effect = lower value 0.144 | locus YNL271C, strain bni1, stronger effect = lower value 0.885 | locus YNL298W, strain CLA4, stronger effect = lower value 0.891 | locus YNL307C, strain MCK1, stronger effect = lower value 0.785 | locus YNL322C, strain KRE1, stronger effect = lower value 0.751 | locus YNR052C, strain pop2, stronger effect = lower value 0.666 | locus YOL147C, strain pex11, stronger effect = lower value 0.802 | locus YOR061W, strain CKA2, stronger effect = lower value 0.793 | locus YOR069W, strain VPS5, stronger effect = lower value 0.577 | locus YOR070C, strain gyp1, stronger effect = lower value 0.877 | locus YOR083W, strain WHI5, stronger effect = lower value 0.806 | locus YOR106W, strain vam3, stronger effect = lower value 0.593 | locus YOR136W, strain idh2, stronger effect = lower value 0.877 | locus YOR144C, strain elg1, stronger effect = lower value 0.812 | locus YOR184W, strain ser1, stronger effect = lower value 0.426 | locus YOR270C, strain vph1, stronger effect = lower value 0.409 | locus YPL051W, strain arl3, stronger effect = lower value 0.685 | locus YPL055C, strain LGE1, stronger effect = lower value 0.146 | locus YPL106C, strain sse1, stronger effect = lower value 1.21 [resistant] | locus YPR141C, strain kar3, stronger effect = lower value 0.912 | locus YPR163C, strain tif3, stronger effect = lower value 0.72 | locus YPR167C, strain met16, stronger effect = lower value 0.597 | strain wtn01, stronger effect = lower value 0.703
0.21 (active) and 0.986 (inactive): locus YJL095W, strain BCK1, stronger effect = lower value
inactive: locus YAL026C, strain drs2, stronger effect = lower value 0.936 | locus YBR021W, strain FUR4, stronger effect = lower value 1.06 | locus YBR023C, strain chs3, stronger effect = lower value 0.924 | locus YBR171W, strain sec66, stronger effect = lower value 1.02 | locus YBR229C, strain ROT2, stronger effect = lower value 0.931 | locus YBR279W, strain paf1, stronger effect = lower value 0.964 | locus YCL069W, strain vba3, stronger effect = lower value 0.993 | locus YCR088W, strain abp1, stronger effect = lower value 0.963 | locus YDL005C, strain med2, stronger effect = lower value 1.01 | locus YDL040C, strain nat1, stronger effect = lower value 0.967 | locus YDR001C, strain nth1, stronger effect = lower value 1 | locus YDR159W, strain sac3, stronger effect = lower value 0.873 | locus YDR297W, strain sur2, stronger effect = lower value 0.94 | locus YDR334W, strain swr1, stronger effect = lower value 1.01 | locus YDR335W, strain msn5, stronger effect = lower value 0.961 | locus YDR392W, strain spt3, stronger effect = lower value 0.799 | locus YEL003W, strain gim4, stronger effect = lower value 0.958 | locus YEL037C, strain rad23, stronger effect = lower value 0.997 | locus YEL061C, strain CIN8 (second series), stronger effect = lower value 1.01 | locus YER110C, stronger effect = lower value 0.98 | locus YER111C, strain swi4, stronger effect = lower value 1.03 | locus YER155C, strain BEM2 (second series), stronger effect = lower value 1.06 | locus YGL078C, strain dbp3, stronger effect = lower value 0.935 | locus YGL167C, strain pmr1, stronger effect = lower value 0.976 | locus YGL173C, strain kem1, stronger effect = lower value 0.906 | locus YGL227W, strain vid30, stronger effect = lower value 1.01 | locus YGL240W, strain doc1, stronger effect = lower value 0.894 | locus YGR252W, strain gcn5, stronger effect = lower value 0.832 | locus YHR013C, strain ard1, stronger effect = lower value 1 | locus YHR030C, strain SLT2, stronger effect = lower value 0.97 | locus YHR079C, strain IRE1, stronger effect = lower value 0.984 | locus YHR142W, strain chs7, stronger effect = lower value 0.883 | locus YJL129C, strain trk1, stronger effect = lower value 0.989 | locus YJL154C, strain vps35, stronger effect = lower value 0.996 | locus YJL168C, strain set2, stronger effect = lower value 0.942 | locus YJR066W, strain TOR1, stronger effect = lower value 0.941 | locus YKR026C, strain gcn3, stronger effect = lower value 0.994 | locus YKR091W, strain srl3, stronger effect = lower value 1 | locus YLL001W, strain dnm1, stronger effect = lower value 0.953 | locus YLL026W, stronger effect = lower value 0.956 | locus YLL041C, strain sdh2, stronger effect = lower value 0.982 | locus YLR102C, strain apc9, stronger effect = lower value 0.984 | locus YLR113W, strain HOG1, stronger effect = lower value 0.971 | locus YLR342W, strain FKS1 (second series), stronger effect = lower value 0.857 | locus YLR342W, strain FKS1, stronger effect = lower value 0.958 | locus YLR357W, strain rsc2, stronger effect = lower value 1.01 | locus YLR370C, strain arc18, stronger effect = lower value 0.96 | locus YLR371W, strain rom2, stronger effect = lower value 0.991 | locus YLR384C, strain iki3, stronger effect = lower value 1.02 | locus YML120C, strain ndi1, stronger effect = lower value 0.962 | locus YMR125W, strain sto1, stronger effect = lower value 1.08 | locus YMR129W, stronger effect = lower value 0.997 | locus YMR205C, strain PFK2, stronger effect = lower value 0.983 | locus YMR231W, strain pep5, stronger effect = lower value 1.01 | locus YMR307W, strain GAS1, stronger effect = lower value 0.641 | locus YNL071W, strain lat1, stronger effect = lower value 0.932 | locus YNL183C, strain NPR1, stronger effect = lower value 0.929 | locus YNL322C, strain KRE1 (second series), stronger effect = lower value 0.919 | locus YNR049C, strain mso1, stronger effect = lower value 0.976 | locus YOL012C, strain htz1 0.287 | locus YOR001W, strain rrp6, stronger effect = lower value 0.943 | locus YOR080W, strain dia2, stronger effect = lower value 0.941 | locus YOR231W, strain MKK1, stronger effect = lower value 0.981 | locus YOR265W, strain rbl2, stronger effect = lower value 0.938 | locus YOR290C, strain snf2, stronger effect = lower value 0.911 | locus YOR316C, strain cot1, stronger effect = lower value 1 | locus YPL078C, strain atp4, stronger effect = lower value 0.961 | locus YPL240C, strain hsp82, stronger effect = lower value 0.979 | locus YPL256C, strain CLN2, stronger effect = lower value 0.995 | locus YPR119W, strain clb2, stronger effect = lower value 0.952
